Assay [1] can be described thus: yeast TOR pathway RPL19A-GFP modulators, primary screen, cell-based, S. cerevisiae, multiplex flow cytometry (AID 1862; in the data active means percent of DMSO control GFP below about 86%;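 further: lower values mimic rapamycin by blocking the RPL19A rise seen in DMSO cells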). The conditions noted are these: S. cerevisiae RPL19A-GFP strain, flow cytometry fluorescence, 3 h; at 10 µM; stronger effect = lower value.
A short description of assay [2]: modulators of MEP2-GFP levels in yeast, primary screen, S. cerevisiae, multiplex flow cytometry (AID 1867;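 active means GFP response, as percent of the DMSO control, above the screen-wide mean plus 3 SD, about 139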;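 further: median GFP channel fluorescence of barcode-gated MEP2-GFP cells measured by flow cytometry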). Conditions: S. cerevisiae MEP2-GFP strain, 3 h, at 10 µM, stronger effect = higher value, 100% means same as DMSO wells.
Assay [3] in a line: modulators of CIT2-GFP expression in yeast, primary screen, S. cerevisiae, GFP fusion, multiplex flow cytometry (AID 1870;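 active means percent response above a set limit, the screen-wide mean plus 3 SD, cut at about 130% in these data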;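 further: barcoded CIT2-GFP strain pooled with four other GFP strains with rapamycin as positive control; median GFP fluorescence per well over plate mean of DMSO wells so 100% = DMSO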). Conditions: 3 h, at 10 µM, stronger effect = higher value. (A flow cytometer gives signals particle by particle.)
The nature of assay [4]: modulators of LAP4-GFP expression in yeast, primary screen, S. cerevisiae, multiplex flow cytometry (AID 1873;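 active means GFP signal, as percent of the solvent control, above the screen mean plus 3 SD, about 149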). The conditions noted are these: 3 h, at 10 µM, stronger effect = higher value.
A short description of assay [5]: modulators of AGP1-GFP expression in yeast TOR pathway, primary screen, cell-based, multiplex flow cytometry, S. cerevisiae (AID 1887;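 active means GFP signal above the screen-wide mean plus 3 SD, that is over about 124.5% of the solvent control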;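 further: AGP1-GFP fusion strain of S. cerevisiae within a five-strain barcoded multiplex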). Conditions: 3 h, at 10 µM, stronger effect = higher value.
Assay [6] is described as follows: inhibitors of CD8+ T cell-vesicle binding, pilot screen, LFA-1/ICAM-1 modulator project, MLPCN validation set, flow cytometry (AID 2523;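 active means response below a set limit, under 55% cells CD8-positive and vesicle-bound, and CD8 cells' 90th-percentile brightness under 279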;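 on vesicle binding response: mean PE anti-B7-1 fluorescence of CD8+ cells relative to row control; 100% = QL9-loaded vesicles with DMSO vehicle in the same plate row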). The conditions noted are these: 2C mouse CD8+ T cells, at 7 µM, stronger effect = lower value; double positive events: measured here: CD8+/vesicle+ event percentage.
Assay [7] has as its target Integrin beta-1 (Homo sapiens) + Integrin alpha-4 (Homo sapiens) (UniProt P13612+P05556). Description: inhibition of HUTS-21 binding to VLA-4, pilot screen, VLA-4 allosteric modulator project, U937 cells, HUTS-21 mAb, flow cytometry, validation set (AID 2674;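 active means inhibition above 50%, about 3 SD of the validation set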;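 further: antibody binding induced by the VLA-4 ligand LDV present at three times its Kd; 0% = LDV ligand with antibody and no compound and 100% = antibody without LDV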). The conditions noted are these: HUTS-21 LIBS mAb binding, at 6.7 µM, stronger effect = higher value, binding induced by LDV ligand.

Assay [8] in a line: superoxide lowering in aged yeast cells, pilot screen, validation compound set (AID 2706;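 active means superoxide response below 65% of plate, a cut near 3 SD across the whole screen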;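 further: yeast exposed to compound for one week at 30 degrees C before staining; 100% = mean of all compound wells on the same plate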). The conditions noted are these: S. cerevisiae aging, superoxide DHE fluorescence; at 10 µM; stronger effect = lower value.
The target of assay [9] is Beta-adrenergic receptor kinase 1 (Homo sapiens) (UniProt P25098). Put plainly: GRK2 binders displacing RNA aptamer, biochemical, validation, human GRK2, bead flow cytometry (AID 488806;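 active means aptamer binding inhibition above 30%, about 3 SD of noise from non-fluorescent compounds; inactive means inhibition at or below 30%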). The conditions noted are these: bead-bound GRK2, FAM-aptamer displacement, at 10 µM, stronger effect = higher value.
Chain of Beta-adrenergic receptor kinase 1 (Homo sapiens) (P25098 whole entry, looked up): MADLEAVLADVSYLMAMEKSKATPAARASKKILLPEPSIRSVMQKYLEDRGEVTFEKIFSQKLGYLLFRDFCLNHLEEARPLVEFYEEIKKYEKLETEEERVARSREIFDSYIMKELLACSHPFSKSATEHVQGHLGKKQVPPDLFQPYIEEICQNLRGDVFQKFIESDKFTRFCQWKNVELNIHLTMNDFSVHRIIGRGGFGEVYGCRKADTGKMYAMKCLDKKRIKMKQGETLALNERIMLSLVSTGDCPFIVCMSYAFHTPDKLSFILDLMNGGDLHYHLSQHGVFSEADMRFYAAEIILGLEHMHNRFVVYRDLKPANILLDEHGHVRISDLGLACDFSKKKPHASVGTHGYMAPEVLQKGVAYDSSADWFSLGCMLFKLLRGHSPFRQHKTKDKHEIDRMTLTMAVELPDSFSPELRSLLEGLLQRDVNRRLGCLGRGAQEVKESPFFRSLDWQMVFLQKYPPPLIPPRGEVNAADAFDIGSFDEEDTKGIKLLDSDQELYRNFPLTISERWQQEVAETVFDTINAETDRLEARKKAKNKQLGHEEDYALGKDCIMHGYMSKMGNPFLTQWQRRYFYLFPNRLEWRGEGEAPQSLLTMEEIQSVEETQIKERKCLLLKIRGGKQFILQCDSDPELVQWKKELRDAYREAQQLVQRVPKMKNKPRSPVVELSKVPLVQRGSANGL
For assay [10], the target named is Beta-2 adrenergic receptor (Homo sapiens) (UniProt P07550). Put plainly: beta2AR agonists driving receptor internalization, pilot screen, cell-based, FAP fluorogen, flow cytometry, validation set (AID 504459;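 active means percent response above 42, roughly 3 SD of non-fluorescent test compounds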;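 further: agonist-driven loss of surface beta2AR via internalization measured by FAP dye flow cytometry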). The conditions noted are these: Am2.2-beta2AR cells, FAP surface receptor flow cytometry; at 10 µM; stronger effect = higher value.
Chain of Beta-2 adrenergic receptor (Homo sapiens) (P07550 whole entry, looked up): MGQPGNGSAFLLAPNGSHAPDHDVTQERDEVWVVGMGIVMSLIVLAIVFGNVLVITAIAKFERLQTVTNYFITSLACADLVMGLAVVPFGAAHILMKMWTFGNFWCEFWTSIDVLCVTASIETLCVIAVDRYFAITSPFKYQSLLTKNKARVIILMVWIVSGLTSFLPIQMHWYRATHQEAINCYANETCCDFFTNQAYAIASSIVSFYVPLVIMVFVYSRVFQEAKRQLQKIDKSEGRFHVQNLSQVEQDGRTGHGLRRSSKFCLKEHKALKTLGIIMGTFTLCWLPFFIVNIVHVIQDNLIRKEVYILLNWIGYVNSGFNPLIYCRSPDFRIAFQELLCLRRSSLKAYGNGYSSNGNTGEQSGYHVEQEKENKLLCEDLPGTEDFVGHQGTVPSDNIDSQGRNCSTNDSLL
The target of assay [11] is AP-2 complex subunit beta (Homo sapiens) (UniProt P63010). Put plainly: inhibitors of arrestin peptide binding to AP2, pilot screen, biochemical, validation set, GST-AP2 beads, flow cytometry (AID 504541;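 active means inhibition above 54%, about 3 SD of non-fluorescent compounds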;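 further: AP2 carries R879A mutation and is captured from E. coli lysate; bead-bound FITC arrestin peptide fluorescence measuring arrestin peptide binding to AP2; 0% = DMSO wells and 100% = excess unlabeled arrestin peptide control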). The conditions noted are these: FITC arrestin peptide, at 10 µM, stronger effect = higher value, AP2 beta2 appendage fragment, R879A mutant.
Chain of AP-2 complex subunit beta (Homo sapiens) (P63010 whole entry, looked up, the tested form may be a part, one chain of several): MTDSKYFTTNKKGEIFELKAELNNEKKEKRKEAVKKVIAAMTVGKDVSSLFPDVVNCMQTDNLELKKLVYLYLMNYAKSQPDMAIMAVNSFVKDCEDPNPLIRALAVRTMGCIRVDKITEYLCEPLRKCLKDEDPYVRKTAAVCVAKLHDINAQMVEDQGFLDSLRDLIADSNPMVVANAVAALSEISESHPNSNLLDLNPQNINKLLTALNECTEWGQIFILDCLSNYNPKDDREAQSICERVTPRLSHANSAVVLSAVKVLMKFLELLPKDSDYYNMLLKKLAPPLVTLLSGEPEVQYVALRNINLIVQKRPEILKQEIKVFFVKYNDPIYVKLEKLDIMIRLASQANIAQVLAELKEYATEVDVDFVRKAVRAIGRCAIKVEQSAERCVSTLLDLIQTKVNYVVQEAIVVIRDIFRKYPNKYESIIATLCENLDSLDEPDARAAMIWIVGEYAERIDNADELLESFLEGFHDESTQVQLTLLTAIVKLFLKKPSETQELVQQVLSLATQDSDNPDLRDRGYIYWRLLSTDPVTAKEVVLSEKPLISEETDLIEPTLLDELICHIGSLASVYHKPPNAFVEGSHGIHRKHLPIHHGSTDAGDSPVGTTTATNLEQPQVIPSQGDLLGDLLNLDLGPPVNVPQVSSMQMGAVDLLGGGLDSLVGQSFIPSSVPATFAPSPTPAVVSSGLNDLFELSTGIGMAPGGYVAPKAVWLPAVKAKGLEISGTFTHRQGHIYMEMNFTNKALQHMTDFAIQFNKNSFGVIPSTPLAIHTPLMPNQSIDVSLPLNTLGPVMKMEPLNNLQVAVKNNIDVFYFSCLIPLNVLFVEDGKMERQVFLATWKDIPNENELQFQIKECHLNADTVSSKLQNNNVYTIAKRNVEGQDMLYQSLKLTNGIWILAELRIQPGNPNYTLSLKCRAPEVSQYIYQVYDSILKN
Assay [12] is described as follows: yeast V-ATPase proton transport modulators, S. cerevisiae, pHLuorin, HTS validation (AID 504600; in the data active means response above about 15%;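 further: plate controls were DMSO for no effect and reference compound for full effect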). Conditions: S. cerevisiae pHLuorin cytosolic pH, at 10 µM, stronger effect = higher value.
Assay [13] deals with anti-desmoglein-3 scFv antibody binding to human DSG3. Description: inhibitors of anti-DSG3 scFv binding to DSG3, pilot screen, biochemical, validation compound set, bead-based, flow cytometry (AID 588368).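 Further: signal is the median channel fluorescence of bead-bound GFP antibody.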 Conditions: Protein G beads, DSG3-Fc, scFv-GFP binding, at 10 µM, stronger effect = lower value.
Assay [14] in a line: inhibitors of fungal efflux pumps CDR1, CDR2, MDR1, pilot screen, validation compound set, multiplex, phenotypic (AID 588506;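 active means efflux inhibition above 0.42, the validation set average plus 4 SD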;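 further: Nile Red retained in cells so higher fluorescence means more efflux inhibition; 0 = negative control wells and 1 = enniatin B 25 µM full block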). The conditions noted are these: S. cerevisiae pump-expressing triplex, Nile Red efflux flow cytometry; at 10 µM; stronger effect = higher value; the pumps come from Candida albicans.
Assay [15] concerns the target ATP-binding cassette sub-family B member 6 (Homo sapiens) (UniProt Q9NP58). Put plainly: ABCB6 transporter inhibitors, pilot screen, K562-ABCB6 cells, flow cytometry, validation set (AID 588550;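 active means inhibition above the screen-wide mean plus 3 SD, about 51%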;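 further: 0% = DMSO wells and 100% = benzethonium chloride 70 µM positive control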). The conditions noted are these: K562-ABCB6 porphyrin accumulation, 1 h, at 10 µM, stronger effect = higher value.
Assay [16] in a line: promoters of myeloid differentiation in arrested cells, primary screen, cell-based, GFP/MAC1 double positive, flow cytometry, validation set (AID 588685;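 active means differentiation response of at least 50%, scaled between solvent and reference control, from cells with both markers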;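 further: compound exposure lasts four days before antibody staining and flow analysis; 0% = DMSO wells and 100% = 5 µM fulvestrant positive control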). Conditions: ER-HoxA9 marrow cells, stronger effect = higher value, normalized: vehicle 0, fulvestrant 100.

Results filed as inconclusive are left out. Active and inactive are the calls of the source.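 How the source made its calls, unless noted: active means binding below the plate cutoff, the plate median minus 3 SD, with a reading above zero; inconclusive means below the plate cutoff but reading exactly zero; inactive means the rest.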

The record followed here is PubChem BioAssay.

What is called inhibition is the relative decrease from the control value, in per cent.

Chain of ATP-binding cassette sub-family B member 6 (Homo sapiens) (Q9NP58 whole entry, looked up): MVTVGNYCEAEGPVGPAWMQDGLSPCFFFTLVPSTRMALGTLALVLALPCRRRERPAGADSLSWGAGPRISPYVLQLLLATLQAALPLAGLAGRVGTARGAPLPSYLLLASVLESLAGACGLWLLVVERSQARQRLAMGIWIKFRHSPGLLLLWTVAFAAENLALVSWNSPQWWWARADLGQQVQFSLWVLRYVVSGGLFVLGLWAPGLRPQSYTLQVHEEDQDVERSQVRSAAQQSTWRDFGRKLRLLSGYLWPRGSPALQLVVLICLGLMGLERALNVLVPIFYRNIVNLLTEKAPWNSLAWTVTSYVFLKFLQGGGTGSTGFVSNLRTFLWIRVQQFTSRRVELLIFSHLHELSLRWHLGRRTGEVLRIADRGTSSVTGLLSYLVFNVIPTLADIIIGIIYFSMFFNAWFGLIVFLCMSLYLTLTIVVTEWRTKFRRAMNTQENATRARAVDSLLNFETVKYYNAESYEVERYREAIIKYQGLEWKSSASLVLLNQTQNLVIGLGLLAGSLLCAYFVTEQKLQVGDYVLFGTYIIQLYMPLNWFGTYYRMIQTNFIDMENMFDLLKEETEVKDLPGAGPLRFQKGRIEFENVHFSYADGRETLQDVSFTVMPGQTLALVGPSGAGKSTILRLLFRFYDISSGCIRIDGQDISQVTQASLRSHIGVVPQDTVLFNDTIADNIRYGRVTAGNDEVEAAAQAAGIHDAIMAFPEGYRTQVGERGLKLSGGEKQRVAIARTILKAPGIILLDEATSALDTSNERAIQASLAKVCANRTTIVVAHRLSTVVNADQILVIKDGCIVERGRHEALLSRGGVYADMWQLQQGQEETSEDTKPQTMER
Chain of Integrin beta-1 (Homo sapiens) + Integrin alpha-4 (Homo sapiens) (P05556 whole entry, looked up): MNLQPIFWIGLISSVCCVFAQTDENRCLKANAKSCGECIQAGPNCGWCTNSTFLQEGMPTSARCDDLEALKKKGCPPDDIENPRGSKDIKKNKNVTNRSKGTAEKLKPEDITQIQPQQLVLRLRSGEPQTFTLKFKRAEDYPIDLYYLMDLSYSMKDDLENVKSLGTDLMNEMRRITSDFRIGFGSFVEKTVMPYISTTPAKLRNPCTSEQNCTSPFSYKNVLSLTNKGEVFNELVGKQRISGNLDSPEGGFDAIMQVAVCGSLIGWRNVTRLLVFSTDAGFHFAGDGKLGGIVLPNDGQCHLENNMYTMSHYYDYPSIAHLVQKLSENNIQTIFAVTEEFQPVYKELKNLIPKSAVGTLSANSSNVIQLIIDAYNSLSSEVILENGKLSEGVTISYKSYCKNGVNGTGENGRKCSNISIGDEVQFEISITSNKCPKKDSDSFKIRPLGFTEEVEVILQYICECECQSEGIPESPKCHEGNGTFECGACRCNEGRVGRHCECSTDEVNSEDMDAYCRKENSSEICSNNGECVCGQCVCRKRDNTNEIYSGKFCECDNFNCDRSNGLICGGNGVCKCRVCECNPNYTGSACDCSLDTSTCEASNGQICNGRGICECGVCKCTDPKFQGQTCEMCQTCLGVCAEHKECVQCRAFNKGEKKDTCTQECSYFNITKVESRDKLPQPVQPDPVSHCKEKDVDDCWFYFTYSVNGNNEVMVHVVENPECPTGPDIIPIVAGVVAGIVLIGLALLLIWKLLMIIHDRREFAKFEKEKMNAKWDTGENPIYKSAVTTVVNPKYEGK
Chain of Integrin beta-1 (Homo sapiens) + Integrin alpha-4 (Homo sapiens) (P13612 whole entry, looked up): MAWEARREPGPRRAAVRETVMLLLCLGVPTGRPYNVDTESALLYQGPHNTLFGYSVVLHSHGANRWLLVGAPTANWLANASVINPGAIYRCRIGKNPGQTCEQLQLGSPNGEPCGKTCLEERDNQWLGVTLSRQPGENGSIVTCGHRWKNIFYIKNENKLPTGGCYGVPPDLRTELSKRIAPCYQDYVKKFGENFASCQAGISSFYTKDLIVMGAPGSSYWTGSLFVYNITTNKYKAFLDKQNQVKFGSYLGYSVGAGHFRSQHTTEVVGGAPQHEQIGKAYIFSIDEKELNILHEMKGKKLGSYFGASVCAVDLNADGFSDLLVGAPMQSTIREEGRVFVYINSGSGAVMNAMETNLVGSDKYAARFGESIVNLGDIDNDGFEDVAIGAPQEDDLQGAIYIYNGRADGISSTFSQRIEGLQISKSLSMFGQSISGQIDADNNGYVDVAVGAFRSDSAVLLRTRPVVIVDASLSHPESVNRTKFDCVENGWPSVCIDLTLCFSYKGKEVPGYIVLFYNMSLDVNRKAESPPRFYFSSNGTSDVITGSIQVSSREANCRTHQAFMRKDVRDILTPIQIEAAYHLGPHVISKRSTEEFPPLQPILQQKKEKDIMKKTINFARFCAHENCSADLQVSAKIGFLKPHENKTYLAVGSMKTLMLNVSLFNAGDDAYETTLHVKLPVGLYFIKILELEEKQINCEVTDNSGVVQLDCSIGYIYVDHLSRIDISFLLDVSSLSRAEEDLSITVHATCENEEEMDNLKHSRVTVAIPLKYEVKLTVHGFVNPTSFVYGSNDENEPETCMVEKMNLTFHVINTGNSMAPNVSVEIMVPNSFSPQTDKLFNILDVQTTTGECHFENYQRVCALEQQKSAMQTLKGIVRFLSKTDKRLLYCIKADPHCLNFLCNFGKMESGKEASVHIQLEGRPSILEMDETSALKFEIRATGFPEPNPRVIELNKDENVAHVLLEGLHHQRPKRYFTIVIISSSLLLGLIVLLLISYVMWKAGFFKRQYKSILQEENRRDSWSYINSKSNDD

For the molecule `CN(C)CCN(Cc1ccc(Cl)cc1)c1ccccn1`, in [1], the percent of DMSO control GFP was 107% (inactive). The GFP response vs DMSO was 112% (inactive) in assay [2] and 114% (inactive) in assay [4]. The percent response of DMSO control in [3] is 114% (inactive). Also, the GFP response, % of DMSO in [5] was 118% (inactive). For the same molecule, in assay [6], the double positive events worked out at 61.2%. Moreover, in assay [6], the vesicle binding response was 125% (inactive). Besides, the inhibition in [7] is 0.25% (inactive); in assay [11], 54.2% (active); in assay [15] it was 8% (inactive). For the same molecule, the superoxide response (% of plate) in assay [8] was 96% (inactive). The aptamer binding inhibition in assay [9] was -4% (inactive). Besides, the response was -7.41% (inactive) in assay [10] and -5.25% (inactive) in assay [12]. Also, in [13], the binding (% of control) is 97.3% (inactive). The efflux inhibition (fraction of control) in [14] is 0.37 (inactive). In addition, the differentiation response in [16] was -19.2% (inactive).

Take `N#C/C(=C/c1ccccc1)C(=O)NCc1ccccc1`: the percent of DMSO control GFP in [1] was 97.4% (inactive). The GFP response vs DMSO in [2] was 108% (inactive); in [4], 106% (inactive). For the same molecule, the percent response of DMSO control in assay [3] is 101% (inactive). For the same molecule, in [5], the GFP response, % of DMSO is 102% (inactive). In assay [6], this molecule displayed a double positive events of 58%. Moreover, the vesicle binding response in assay [6] is 197% (inactive). Moreover, the inhibition in assay [7] is 7.76% (inactive); in assay [11], 8.66% (inactive); in [15] it was 3% (inactive). Besides, the superoxide response (% of plate) in assay [8] is 95.8% (inactive). For the same molecule, in [9], the aptamer binding inhibition is 0% (inactive). Moreover, the response in assay [10] was -0.74% (inactive); in assay [12], -0.63% (inactive). For the same molecule, the binding (% of control) in assay [13] was 101% (inactive). The efflux inhibition (fraction of control) in assay [14] is -0.06 (inactive). For the same molecule, the differentiation response in [16] is -18.4% (inactive).

On to `COc1ccc(C(=O)Oc2ccc3c(C)cc(=O)oc3c2C(C)=O)cc1`, for which the percent of DMSO control GFP in assay [1] was 104% (inactive). Moreover, the figures for the GFP response vs DMSO in assay [2] and in assay [4] were 103% (inactive) and 105% (inactive), respectively. Further, the percent response of DMSO control in [3] is 108% (inactive). Also, in [5], the GFP response, % of DMSO is 106% (inactive). The molecule also yielded a double positive events in [6] of 61.4%. In addition, the vesicle binding response in [6] is 123% (inactive). Besides, the inhibition in assay [7] was -5.11% (inactive); in assay [11], 5.55% (inactive); in assay [15], 14% (inactive). In addition, in assay [8], the superoxide response (% of plate) was 103% (inactive). Further, the aptamer binding inhibition in [9] is -1% (inactive). Further, the results for the response in assay [10] and in assay [12] were 2.26% (inactive) and -3.4% (inactive), respectively. Also, the binding (% of control) in assay [13] was 107% (inactive). Also, the efflux inhibition (fraction of control) in assay [14] was 0.12 (inactive). Moreover, the differentiation response in [16] was -19.2% (inactive).

As for `CCc1ccc(CN(C)Cc2nc(Cc3ccccc3)no2)nc1`, the percent of DMSO control GFP in assay [1] was 105% (inactive). The values for the GFP response vs DMSO in [2] and in assay [4] were 99.6% (inactive) and 112% (inactive), respectively. Further, in [3], the percent response of DMSO control was 103% (inactive). Besides, the GFP response, % of DMSO in assay [5] is 112% (inactive). The molecule further displayed a double positive events in assay [6] of 59.8%. Further, the vesicle binding response in assay [6] was 160% (inactive). Further, the inhibition is 0.59% (inactive) in assay [7], 1.57% (inactive) in assay [11] and -5% (inactive) in assay [15]. Also, the superoxide response (% of plate) in [8] is 101% (inactive). Moreover, the aptamer binding inhibition in assay [9] is 4% (inactive). Moreover, the values for the response in [10] and in assay [12] were -25% (inactive) and -11.6% (inactive), respectively. Further, the binding (% of control) in assay [13] is 97.3% (inactive). For the same molecule, the efflux inhibition (fraction of control) in assay [14] was -0.04 (inactive). In assay [16], the differentiation response is 14.7% (inactive).

On to `Cc1ccccc1N1C(N)=NC(N)=NC1(C)C`, for which the percent of DMSO control GFP in assay [1] was 102% (inactive). The GFP response vs DMSO in [2] is 103% (inactive); in assay [4] it was 94.8% (inactive). Moreover, the percent response of DMSO control in assay [3] is 108% (inactive). In [5], the GFP response, % of DMSO is 104% (inactive). In addition, the double positive events in [6] is 63%. In addition, the vesicle binding response in [6] was 135% (inactive). Besides, the inhibition is -9.13% (inactive) in [7], -7.13% (inactive) in [11] and 20% (inactive) in assay [15]. The superoxide response (% of plate) in assay [8] was 96.3% (inactive). Moreover, the aptamer binding inhibition in assay [9] is 0% (inactive). The response in assay [10] is 7.98% (inactive); in assay [12], 1.38% (inactive). Besides, the binding (% of control) in [13] was 104% (inactive). Also, the efflux inhibition (fraction of control) in [14] is -0.28 (inactive). Further, in assay [16], the differentiation response was -19.2% (inactive).
